# Test results taken from PMC12350791.
# Key:
# Actin, cytoplasmic 1 = Actin, cytoplasmic 1 (UniProt P60709); assay: cross-linking mass spectrometry
# [1] = molecular target: DNA replication licensing factor MCM5 (UniProt P33992); assay: cross-linking mass spectrometry
# [2] = molecular target: Acidic leucine-rich nuclear phosphoprotein 32 family member B (UniProt Q92688); assay: cross-link between two proteins; cross-linking mass spectrometry
# Ankyrin-1 = Ankyrin-1 (UniProt P16157); assay: as above
# [3] = molecular target: Centrosomal protein of 85 kDa (UniProt Q6P2H3); assay: as above
# [4] = molecular target: Heterogeneous nuclear ribonucleoprotein K (UniProt P61978); assay: as above
# Filamin-C = Filamin-C (UniProt Q14315); assay: as above
# [5] = molecular target: Heterogeneous nuclear ribonucleoprotein A/B (UniProt Q99729); assay: as above
# [6] = molecular target: Heterogeneous nuclear ribonucleoprotein M (UniProt P52272); assay: as above
# [7] = molecular target: Leucine--tRNA ligase, cytoplasmic (UniProt Q9P2J5); assay: as above
# Plastin-1 = Plastin-1 (UniProt Q14651); assay: as above
# [8] = molecular target: Platelet-activating factor acetylhydrolase IB subunit alpha1 (UniProt Q15102); assay: as above
# [9] = molecular target: Splicing factor 3B subunit 3 (UniProt Q15393); assay: as above
# Tubulin alpha-4A chain = Tubulin alpha-4A chain (UniProt P68366); assay: as above
# Tubulin beta-2B chain = Tubulin beta-2B chain (UniProt Q9BVA1); assay: as above
# Tubulin beta-4B chain = Tubulin beta-4B chain (UniProt P68371); assay: as above
# Zincore component SEPHS1 = Zincore component SEPHS1 (UniProt P49903); assay: as above
# [10] = molecular target: Heterogeneous nuclear ribonucleoproteins C1/C2 (UniProt P07910); assay: cross-link between two proteins; affinity purification or IP with mass spectrometry; cross-linking mass spectrometry
# [11] = molecular target: Heterogeneous nuclear ribonucleoprotein F (UniProt P52597); assay: as above
# [12] = molecular target: RNA binding motif protein, X-linked-like-1 (UniProt Q96E39); assay: as above
substance,measurement,setting,value
"Formin-like protein 1, O95466",listed as a hit,"Actin, cytoplasmic 1",yes
"DNA replication licensing factor MCM4, P33991",listed as a hit,[1],yes
"Acidic leucine-rich nuclear phosphoprotein 32 family member A, P39687",listed as a hit,[2],yes
"Spectrin alpha chain, erythrocytic 1, P02549",listed as a hit,Ankyrin-1,yes
"Heat shock protein HSP 90-beta, P08238",listed as a hit,[3],yes
same,listed as a hit,[4],yes
"Filamin-B, O75369",listed as a hit,Filamin-C,yes
"Heterogeneous nuclear ribonucleoprotein A1, P09651",listed as a hit,[5],yes
"Matrin-3, P43243",listed as a hit,[6],yes
"Isoleucine--tRNA ligase, cytoplasmic, P41252",listed as a hit,[7],yes
"Plastin-2, P13796",listed as a hit,Plastin-1,yes
"Platelet-activating factor acetylhydrolase IB subunit alpha2, P68402",listed as a hit,[8],yes
"Splicing factor 3B subunit 2, Q13435",listed as a hit,[9],yes
"Stathmin, P16949",listed as a hit,Tubulin alpha-4A chain,yes
"Tubulin alpha-1C chain, Q9BQE3",listed as a hit,Tubulin beta-2B chain,yes
"Elongation factor 1-alpha 1, P68104",listed as a hit,Tubulin beta-4B chain,yes
"Heterogeneous nuclear ribonucleoprotein D-like, O14979",listed as a hit,Zincore component SEPHS1,yes
same,listed as a hit,[10],yes
"Heterogeneous nuclear ribonucleoproteins C1/C2, P07910",listed as a hit,[11],yes
same,listed as a hit,[12],yes
